Measured potencies and affinities stand elsewhere. Inconclusive results are not listed. Active and inactive are the calls of the source.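 How the source made its calls: active means fluorescence drops, meaning less fungal growth, with half-maximal dose at most ten times the top valid tested dose; inconclusive means flat curve with 30 to 70% inhibition, or poor fit; inactive means the rest, including compounds that raise the signal.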
Test: resistant Candida growth with fluconazole co-treatment – CaCi-8 strain, Alamar Blue, dry powder, set 2, dose response (AID 488909)
Details: C. albicans CaCi-8 + fluconazole, 48 h; series mostly up to 26 µM

| SMILES | outcome |
| --- | --- |
| Clc1ccc2c(N3CCNCC3)ccnc2c1 | inactive |
| COCCC(=O)N1CCN(c2ccnc3cc(Cl)ccc23)CC1 | inactive |
| N#Cc1ccc(N2CCN(C(=O)c3ccc(Cl)cc3)CC2)nc1 | inactive |
| Cc1cc(N2CCN(C(=O)c3ccc(Cl)cc3)CC2)c2ccccc2n1 | inactive |

From PubChem BioAssay AID488909 (Broad Institute, 2010)
